In PubChem BioAssay one finds z-score data, which are given here for 30 molecules.

The structures appear in SMILES notation. Values without a mark were called inactive. Activity calls are given as the source filed them.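 Rule for the calls: active = z-score of at least 1.8 in each of two replicates, scored against plate mean and spread of sample wells; inactive = the rest.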

The assay in a line: galactose survival enhancers in mitochondrial complex I cybrids – cell-based, galactose medium, ATP luminescence, primary screen (AID 1645843).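 Note: positive z means more ATP and so rescue of galactose-driven cybrid death.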 To be noted: complex I mutant cybrid cells, 72 h, active compounds read high.
For the molecule `C=CCn1nc(C(=O)N2CCSCC2)c2c1CCC(NCCCSC)C2` (stereo not given), the z-score was 0.93.
For `Cc1csc(-c2cc(C(=O)NCCCN3CCOCC3)cc(S(=O)(=O)N3CCOCC3)c2)c1` the value was 2.09.
Regarding `COCc1ccc(CN2CCC3(CC2)C(=O)N(C2Cc4ccccc4C2)C(=O)N3CC(C)C)o1`, the z-score is 1.99 (active).
On to `COc1ccc(-c2cc3c(n(C)c2=O)CCN(C2CCSC2)C3)c2ccc(C)nc12` (stereo not given), for which the z-score is 1.09.
Consider `CCc1nc(Cn2c3c(cc(-c4ccccc4C)c2=O)CN(Cc2ccc(O)c(Cl)c2)CC3)no1`, for which the z-score is 0.44.
For the molecule `CCn1cc(CN2CCN3C(=O)[C@@H]4C[C@@H](O)CN4C(=O)[C@H]3C2)c(C)n1`, the z-score is -0.705.
For `CCc1nc(CNc2cc(C(=O)NCc3ccccn3)cc(S(=O)(=O)N3CCCC3)c2)c(C)[nH]1` the value was 0.97.
Next, `CC(C)CN1CC(OCc2cccc(F)c2)CN(C(=O)c2cccc(N3CCNC3=O)c2)CC1=O` (stereo not given): 0.795; `Cn1nc(C(=O)N2CCCCCC2)c2c1CCC(NCc1ccc(C(F)(F)F)cc1)C2` (stereo not given): 1.12; `Cc1cc(-c2cc3c(n(C)c2=O)CCN(Cc2ccc(Sc4nncn4C)o2)C3)ccc1F`: 0.445.
For `CN(C)C(=O)c1nn(Cc2ccccc2)c2c1CN(C(=O)C1CC(=O)Nc3ccccc31)CC2` (stereo not given) the value was 0.725; for `O=C(Oc1ccccc1)N1CCN2C(=O)[C@@H]3C[C@@H](O)CN3C(=O)[C@H]2C1`, -0.655; for `CCCCNC(=O)[C@@H]1C[C@H](CN2CCOCC2)CN(CCc2ccccc2)C1`, -0.965.
For the molecule `CN(Cc1ccco1)C(=O)c1nn(C)c2c1CC(N1CCOc3ccc(Cl)cc3C1)CC2` (stereo not given), the z-score is -0.61.
Consider `Cc1ccc(C(C)CCN2CCc3c(c(C(=O)N4CCC(O)CC4)nn3CCc3ccccc3)C2)o1` (stereo not given), for which the z-score was 0.6.
`COc1ccc(CN2C(=O)N(C)C3(CCN(Cc4cccn4-c4ccccn4)CC3)C2=O)cc1`: the z-score was 0.16.
As to `COc1cc(CN2CC(=O)N(CC3CCOCC3)CC(OCc3ccccn3)C2)cc2c1OCO2` (stereo not given), the z-score is -1.33.
Next, `O=c1c(-c2ccccc2Cl)cc2c(n1Cc1ccncc1)CCN(Cc1ccnc3ccccc13)C2`: 0.915; `Cc1csc(-c2cc(C(=O)NCCC3CCCN3C)cc(S(=O)(=O)N3CCOCC3)c2)c1` (stereo not given): -1.3; `Cc1ccnn1CCC(=O)N1CC(=O)N(CC(C)C)CC(OCc2ccccn2)C1` (stereo not given): 0.98.
Next, `CC(C)CCNc1cc(C(=O)N[C@H]2CCCCNC2=O)cc(S(=O)(=O)NC(C)C)c1`: -0.51; `Cc1ccc(-c2cc(C(=O)N3CCC[C@H]3CO)cc(S(=O)(=O)N3CCOCC3)c2)s1`: -0.415; `COc1ccccc1C(=O)N1CCN2C(=O)[C@@H]3CSCN3C(=O)[C@H]2C1`: -0.395.
Consider `Cn1nc(C(=O)NCc2cccnc2)c2c1CCN(Cc1ccc3c(c1)Cc1ccccc1-3)C2`, for which the z-score was 0.125.
For the molecule `CC(C)N1CC(OCc2ccc(F)cc2)CN(C(=O)c2ccc(C#CC(C)(C)O)o2)CC1=O` (stereo not given), the z-score is 0.06.
As to `COc1ccc(C(=O)N2CCN3C(=O)[C@H](COCc4ccccc4)NC(=O)[C@H]3C2)cc1`, the z-score is -0.43.
Next, `CN1C(=O)N(Cc2ccccc2)C2(CCN(Cc3nc4ccccc4n3C)CC2)C1=O`: -0.11.
As to `O=C(NCc1ccccn1)c1cc(NCC2CC2)cc(S(=O)(=O)N2CCCC2)c1`, the z-score is 0.59.
Regarding `CC1=C(CCN2CCC3(CC2)C(=O)N(C(C)C)C(=O)N3C)C(C)(C)CCC1`, the z-score is 1.89.
Turning to `O=C(Nc1ccccc1Cl)N[C@H]1C[C@H]2C(=O)N[C@H](Cc3ccc(O)cc3)C(=O)N2C1`, the z-score was -0.455.
